Rows were chosen to be rich in hits. Some 12% of all compounds tested hit in one or more screens of this group.
JMJD2A Tudor: inhibitors of human JMJD2A Tudor domain | O75164 | AlphaScreen JMJD2A-Tudor / H3K4me3 peptide binding | Potency, µM (titrated, usually from 114 µM), for inactives: top-dose activity change, negative = inhibition, actives largely listed as inhibitors | actives 4.4% (n = 390,000); also: % is scaled to controls: 0 for no effect and ±100 for the full control effect; nearly all actives have a fitted effect of over 50% in size
BAZ2B inh: blocks human BAZ2B; AlphaScreen BAZ2B-H3K14Ac peptide displacement; Q9UIF8; Potency, µM (series often up to 114 µM), for inactives: top-dose activity change, negative = inhibition, usual class: inhibitors; actives 4.4% (n = 360,000); AID 504333; also: % is scaled to controls: 0 for no effect and ±100 for the full control effect; nearly all actives have a fitted effect of over 60% in size
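AlphaScreen displacement of biotin-H3(5-23)K14Ac peptide (50 nM final) from BAZ2B (50 nM final) in PBS pH 7.4, 0.01% Tween-20; complex preformed 30 min RT, then compounds (top 110 uM) 30 min RT, beads 20 min dark.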
Sfp PPTase inh: inhibitors of Bacillus subtilis Sfp phosphopantetheinyl transferase; actives 3.5% (n = 310,000); Biochemical Sfp PPTase activity, qHTS; Potency, µM, inactives show largest response in the series, negative = inhibition, actives largely listed as inhibitors;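 also: the enzyme is Sfp with the accession as filed and its product quenches rhodamine fluorescence; 0% = enzyme reaction without inhibitor and -100% = no enzyme wells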
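With Hepes-Na pH 7.6 buffer containing 10 mM MgCl2, Sfp (15 nM) modified BHQ-2-YbbR (12.5 uM) using rhodamine-CoA (5 uM). Two reads 30 minutes apart at 525/598 nm yielded each well's rate.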
G9a block: inhibitors of human histone lysine methyltransferase G9a | actives 8.8% (n = 350,000) | AID 504332 | G9a H3K9 monomethylation, AlphaScreen, 2 h | Potency, µM (series often up to 102 µM), without a hit: at the highest dose activity, negative = inhibition, usual class: inhibitors | Q96KQ7; also: % is scaled to controls: 0 for no effect and ±100 for the full control effect; nearly all actives have a fitted effect of over 75% in size
Target sequence (Q96KQ7 913-1193 limits assumed): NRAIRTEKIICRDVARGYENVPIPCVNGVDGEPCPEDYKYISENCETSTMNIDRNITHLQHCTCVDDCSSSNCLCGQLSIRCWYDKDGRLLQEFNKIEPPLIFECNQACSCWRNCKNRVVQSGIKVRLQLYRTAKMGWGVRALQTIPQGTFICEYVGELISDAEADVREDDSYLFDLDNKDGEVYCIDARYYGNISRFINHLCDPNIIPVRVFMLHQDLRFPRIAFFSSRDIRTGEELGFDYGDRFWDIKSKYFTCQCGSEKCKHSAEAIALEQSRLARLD
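Using a bead-based AlphaScreen, monomethylated H3K9 product from 2 h room-temperature reactions (G9a 20 nM, peptide 500 nM, SAM 20 uM) was detected with 0.5 ug/mL rabbit anti-H3K9me1 antibody.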
HP1b chromo inh: inhibitors of HP1-beta chromodomain binding to methylated histone tails | Potency, µM (doses to about 114 µM), without a hit: at the top dose activity change, negative = inhibition, actives largely listed as inhibitors | actives 0.56% (n = 390,000) | AlphaScreen HP1-beta / biotin-H3K9me3 peptide binding; also: nearly all actives have a fitted effect of over 70% in size
Target sequence (P83916 whole entry, looked up): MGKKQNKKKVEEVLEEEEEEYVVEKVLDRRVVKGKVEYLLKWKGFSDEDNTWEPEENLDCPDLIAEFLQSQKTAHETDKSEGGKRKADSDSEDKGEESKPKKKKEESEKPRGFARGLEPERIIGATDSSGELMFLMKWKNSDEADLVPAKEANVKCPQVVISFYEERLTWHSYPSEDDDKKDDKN
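HP1-beta protein (50 nM final) preincubated 30 min at room temperature with biotinylated H3(1-18)K9me3 peptide (50 nM) in PBS pH 7.4, 0.01% Tween-20, then compound added for 30 min. AlphaScreen streptavidin donor/nickel chelate acceptor beads (10 ug/mL final), 30 min dark, luminescence read.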
An asterisk follows results filed as active; ? = inconclusive; · = no result given; ! = repeats disagree; [ ] = dose if it differs, or a comment. Calls follow the shape of the dose curve; as a rule, active = well fitted curve in the direction sought with a large enough effect; inconclusive = small, poorly fitted or top-dose-only effect, or another doubt; inactive = no such curve, though single readings can be large; an effect the other way counts as inactive or inconclusive. Potency is read from the fitted curve at half-maximal effect.

SMILES	JMJD2A Tudor	BAZ2B inh	Sfp PPTase inh	G9a block	HP1b chromo inh
CCn1c2ccccc2c2cc(NC(=O)COC(=O)Cc3cn4ccsc4n3)ccc21	35µM*	5%	2%	-1%	1%
COc1cccc(C2=CC(c3ccc(N(C)C)cc3)n3nnnc3N2)c1 (stereo not drawn)	-6%	-34%	-16%	?	45%
NCCCC(=O)O	6%	26%	7%	2.8µM*	27%
Cc1cc2c(s1)c1cnn(Cc3c(F)ccc(C)c3F)c(=O)c1n2C	-33%	·	·	·	·
COc1ccc(-c2c(C)nc3c(-c4ccccn4)cnn3c2N)cc1	-4%	-6%	9%	15%	10%
C=CCC(O)(C#Cc1ccccc1)c1ccccc1 (stereo not drawn)	·	·	-24%	·	·
CN(C)Cc1ccccc1-c1cc(-n2ccnc2)ncn1	·	·	50µM*	·	·
Cc1ccc(/C=N/Nc2ccc(Cl)nn2)cc1	-7%	0%	2%	9%[12.7 µM]	9%[57 µM]
CC(=O)Nc1ccc(N(C(=O)Cn2nnc3ccccc32)C(C(=O)NCc2ccccc2)c2ccc(C)cc2)cc1 (stereo not drawn)	-14%	-7%	·	-3%[59 µM]	17%
c1coc(-c2nnc(-c3ccco3)nn2)c1	25µM*	20µM*	-65%	20µM*	45µM*
Cc1cc(C)nc(-n2nc(C)c3c(=O)[nH]c(C(F)(F)F)nc32)n1	79µM*	-5%	-29%	-41%[59 µM]	10%
Cc1cnc(C(=O)OC(C)C(=O)NCc2ccccc2)cn1 (stereo not drawn)	-6%	-4%	·	2%[0.501 µM]	35%
CN1CCN(C(=O)c2ccc(NS(=O)(=O)c3cccc([N+](=O)[O-])c3)cc2)CC1	-13%	3%	·	45µM*	-4%
COC(=O)c1cccc(N2C(=O)C(Cl)=C(N3CCOCC3)C2=O)c1	-32%	-9%	-25%	50µM*	62%
Cc1cc(N2CCN(C)CC2)nc2ccc(NC(=S)N3CCCCCC3)cc12	-35%	-34%	-9%	56µM*	0%[57 µM]
[O-]/C(=C(\C(=S)NCc1ccco1)[n+]1ccccc1)c1ccccc1Br	-20%	?	13µM*	?	-1%
CS(=O)(=O)Nc1ccc(C2=NN(C(=O)c3ccco3)C(c3ccco3)C2)cc1 (stereo not drawn)	-24%	?	7%	·	8%
CCOC(=O)N1CCN(CC(O)COCC2=CCC3CC2C3(C)C)CC1 (stereo not drawn)	3.5µM*	50µM*	79µM*	·	?
C[C@H](NS(=O)(=O)c1c(Cl)cccc1Cl)C(=O)NNC(=O)COc1ccccc1F	13%	·	·	·	51%
CCOC(=O)c1sc2nc3c(SCC(=O)O)cc(C(=O)c4ccccc4O)cn3c(=O)c2c1C	10µM*	16µM*	1%	32µM*	?
O=C(CN1C(=O)NC2(CCCCC2)C1=O)Nc1cc(C(F)(F)F)ccc1N1CCOCC1	-3%	3%	·	50µM*	47%
CN(C)C(=O)c1ccc(-c2nc(NCc3cccs3)c3ccccc3n2)cc1	·	·	-25%	·	·
Cc1nc2c(C(=O)NCc3ccc4c(c3)OCO4)c[nH]n2c(=O)c1Cl	-15%	-33%	45µM*	7%[59 µM]	9%
Nn1c(Cc2ccc(Br)cc2)n[nH]c1=S	7.1µM*	?	35µM*	2.2µM*	?
CS(=O)(=O)c1ccc(Cl)c(NC(=O)CNC(=O)c2ccc3c(c2)OCO3)c1	-7%	·	·	·	18%
O=S(=O)(Nc1cc(C(F)(F)F)ccc1N1CCOCC1)c1ccc2ccccc2c1	-7%	-2%	0%	50µM*	59%
Cc1c(N2C(=O)/C(=C\c3ccccc3O)SC2=S)c(=O)n(-c2ccccc2)n1C	18µM*	-30%	13µM*	1.8µM*	?
CCOc1ccc(C(C)=O)cc1COc1ccc(-c2nnco2)cc1	-11%	50µM*	-11%	·	22%
COC(=O)C1(Cc2ccc(O)c(CC3OC3(C)C)c2)OC(=O)C(O)=C1c1ccc(O)cc1 (stereo not drawn)	-33%	-35%	79µM*	?	1%
CCOC(=O)N1CCc2c(sc(NCc3sccc3C)c2C(=O)Nc2ccc(OC)cc2OC)C1	?	?	·	3.5µM*	-2%

Source: PubChem (National Center for Advancing Translational Sciences (NCATS))
